Over roughly 24,000 sequences, “enrichment r” has its median near 0.99; the highest 2% begin near 3.7. Shown is part of a subset that was picked to be rich in the highest values.
T1: UNK ZnF1-3 (human, UniProt Q9C0B0 31-174)
T1 sequence: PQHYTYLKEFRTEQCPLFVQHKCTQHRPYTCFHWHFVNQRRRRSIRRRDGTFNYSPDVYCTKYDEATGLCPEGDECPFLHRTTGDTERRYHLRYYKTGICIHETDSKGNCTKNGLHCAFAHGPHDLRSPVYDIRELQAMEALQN

B1: 24817595_24818005_4380_CDS_ENSG00000090905_ENST00000315183|human|control|control (ssRNA)
RNA: GGGAGUUCUACAGUCCGACGAUCCUGAUGGAGUGGCUGCUGCUGAGAUGGUGGAGUCUGCUGCUUCACCAACAGGUUUGGAUCAAGUUGACGAGAUUGUUGCAUCAUUUGCUGCUGCACACUAAGAGGUCGACCCUGCUGGUCCAACAGAGGAUUGAGCAUCA
B2: chr10:33190432:33190433:-_ENSG00000150093_ENST00000302278|hu_mus|hu_hu_hu_mus_True|1_48 (ssRNA)
RNA: GGGAGUUCUACAGUCCGACGAUCUACAUUUUCCAAACCUGCAUGUGAAUAAAACCCUGGCCACAGAGCCCCAAAACUACCCUACUGUGACUAUGGAGCUGCUGCUGUGAGCUUGGUGUUGCAAAAUCCGCCUGAGUCAGUACUCAACAGAGGAUUGAGCAUCA
B3: 17505014_17509309_214_5pUTR_ENSMUSG00000019370_ENSMUST00000019514|mouse|control|control (ssRNA)
RNA: GGGAGUUCUACAGUCCGACGAUCCAUGGCGAGGCACCGGUAUCCGGAGCUCGGGGAUCGAGGUUACUCUGGCGGCGGCAGCAGCUGCAGCAGCUCGAGCUCCGCCGCGCGUCCGCGCCUCCACACUCUUUGCCCGCAGCGCGCCAACAGAGGAUUGAGCAUCA
B4: chr8:80553714:80553715:+_ENSG00000104435_ENST00000220876|hu_mus|motif|central (ssRNA)
RNA: GGGAGUUCUACAGUCCGACGAUCAGCCUCCAGCUUUUUCUGAAUCUCCUCCAGAGACAGGUCUUUCUUCUUUGGAGAAGCGGGAGUUCGUGGAGCUUCUGAGAUGGGAGAUGGUGGCUUCAAGAUCAGCUCAAAAGCCUGGCCCAACAGAGGAUUGAGCAUCA
B5: chr11:100577090:100577091:-_ENSMUSG00000019173_ENSMUST00000107364|mus_hu|motif|central (ssRNA)
RNA: GGGAGUUCUACAGUCCGACGAUCCUGCACUGACCCCACUGUCCCCAUAUACAAGGGUUGGGGGGCAAGAGCAUGUGGCGGCUCCCAGCAAGGGAAAAUGGGAGAGCAGUAGAAAGGGGAGGAAGUGGGAAGAGCAGAAGAUCACAACAGAGGAUUGAGCAUCA
B6: chr1:89687925:89687926:+_ENSMUSG00000026289_ENSMUST00000027512|mus_hu|FALSE|FALSE (ssRNA)
RNA: GGGAGUUCUACAGUCCGACGAUCCCAGGACAGGGCUGCAGGAGCCCAUGUGCUUCUUCUGAGGAGGGCACUGGGGUCCUCCCAGCCCUGAGAGCCCCGUCAGUACUGUGCCCACAGCACAGCUUUGCAUCCUUUGUCCACACUCAACAGAGGAUUGAGCAUCA

Molecular target: T1, UNK ZnF1-3
Test: nsRBNS (natural sequence RNA bind-n-seq); RBNS binding buffer (assumed for nsRBNS): 25 mM Tris pH 7.5, 150 mM KCl, 3 mM MgCl2, 0.01% Triton X-100, 500 ug/ml BSA, 20 U/ml SUPERase-In, 4 C; UNK is unkempt and MSI1 is Musashi-1; names of the RNAs are library labels; protein concentration not given here; high values mean tight binding

Binder	binding signal [enrichment R]
B1	0.736
B2	1.02
B3	0.975
B4	1.22
B5	1.93
B6	0.419

Source: paper PMC12136788
